Screens deposited in PubChem by several laboratories.
Only some compounds are listed: those with a hit (about 4.1% of all), similar ones and a draw of the others.
aSyn UTR inh = 5' untranslated region of α-synuclein, MLPCN primary screen. alpha-synuclein 5'UTR reporter, inhibitor activity. inhibition, % (tested at 7.5 µM). actives 0.82% (n = 300,000). AID 1813; in the data active means inhibition above about 60%;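 further: H4 neuroglioblastoma cells stably carrying SNCA 5'UTR luciferase fusion; 0% = DMSO wells and 100% = positive control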
Jurkat NFkB inh = lowers PMA/ionomycin-induced NF-kB signal in Jurkat cells | PMA/ionomycin-induced NF-kB luciferase reporter, luminescence | inhibition, % at 4 µM | actives 0.53% (n = 330,000) | AID 435003; in the data active means inhibition above about 50%
697 NFkB inh = lowers PMA/ionomycin-induced NF-kB signal in 697 B cells. 697 B-cell NF-kB luciferase reporter, 16 h. inhibition, % at 4 µM. AID 435022. actives 0.33% (n = 330,000); in the data active means inhibition above about 35%
Mdm2 MdmX PPI = disrupts the human Mdm2-MdmX interaction | O15151+Q00987 | SaOS-2 split-luciferase Mdm2/MdmX complementation, luminescence | inhibition, % at 8 µM | actives 3% (n = 330,000);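 active means inhibition of at least 50% at 8 µM in the primary screen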
Target sequence (O15151 whole entry, looked up): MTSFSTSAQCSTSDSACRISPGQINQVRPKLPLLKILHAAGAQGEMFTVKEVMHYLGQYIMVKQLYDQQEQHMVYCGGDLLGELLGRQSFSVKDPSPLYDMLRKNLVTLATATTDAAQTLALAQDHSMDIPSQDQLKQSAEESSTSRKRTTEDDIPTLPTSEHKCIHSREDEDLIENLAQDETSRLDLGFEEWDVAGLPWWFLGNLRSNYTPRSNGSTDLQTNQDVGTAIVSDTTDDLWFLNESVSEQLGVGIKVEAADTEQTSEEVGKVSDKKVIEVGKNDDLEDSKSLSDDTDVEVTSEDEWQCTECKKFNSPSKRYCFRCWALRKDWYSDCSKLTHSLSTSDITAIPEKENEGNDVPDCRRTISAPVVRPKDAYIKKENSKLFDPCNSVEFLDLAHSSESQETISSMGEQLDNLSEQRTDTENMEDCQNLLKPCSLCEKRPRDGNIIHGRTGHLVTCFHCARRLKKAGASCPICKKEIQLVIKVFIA
Target sequence (Q00987 whole entry, looked up): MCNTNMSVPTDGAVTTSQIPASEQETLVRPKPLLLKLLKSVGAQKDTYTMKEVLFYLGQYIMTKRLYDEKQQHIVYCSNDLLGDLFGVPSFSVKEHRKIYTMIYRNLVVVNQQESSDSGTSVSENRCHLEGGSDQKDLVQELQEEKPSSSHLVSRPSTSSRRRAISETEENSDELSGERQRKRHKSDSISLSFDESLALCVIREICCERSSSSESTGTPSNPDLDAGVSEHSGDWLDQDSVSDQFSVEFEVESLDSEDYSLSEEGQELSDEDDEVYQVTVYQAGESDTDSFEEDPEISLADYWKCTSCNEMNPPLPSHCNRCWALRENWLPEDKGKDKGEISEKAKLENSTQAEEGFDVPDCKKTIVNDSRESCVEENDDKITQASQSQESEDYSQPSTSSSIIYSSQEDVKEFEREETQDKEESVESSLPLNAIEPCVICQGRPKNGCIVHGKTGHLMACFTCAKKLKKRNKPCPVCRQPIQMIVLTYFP
Gli-Sufu antag = blocks Gli-Sufu signaling in a luciferase reporter. Sufu-KO-LIGHT fibroblasts, Gli luciferase reporter luminescence. inhibition, % at 5 µM. actives 0.74% (n = 340,000);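 active means inhibition above about 55%, limit read from the data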;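 further: 0% = DMSO-treated cells and 100% = wells with medium but no cells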
KLF5 inh = inhibitors of KLF5 expression; DLD-1 KLF5 promoter-luciferase reporter, luminescence; inhibition, % at 5 µM; actives 0.23% (n = 290,000); AID 1700;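 active means inhibition above a per-plate limit of that plate's mean compound inhibition plus 3 SD, cut at about 60% in these data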;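 further: 0% = DMSO wells and 100% = LY294002 at 200 µM; higher means less KLF5 promoter-driven luciferase light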
Mdm2-MdmX conf = human Mdm2/MdmX binding inhibition, confirmed | inhibition, % at 8 µM | actives 55% (n = 10,000) | luminescent assay | shares compounds with Mdm2 MdmX PPI; in the data active means inhibition above about 40%
Full FLuc ctr = inhibits full-length luciferase, flagging false Mdm2/MdmX hits. shares compounds with Mdm2 MdmX PPI. actives 77% (n = 6,200). inhibition, % at 8 µM. SaOS-2 full-length luciferase counterscreen, luminescence;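 active means mean inhibition at 8 µM reaching about 37%, which flags the compound as non-specific, limit read from the data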;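 further: p53-null SaOS-2 cells with luciferase driven by a doxycycline-inducible promoter; compound on cells about two nights before reading with doxycycline added after day one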
Numbers without * were called inactive; ? = inconclusive; . = no result given.

SMILES	aSyn UTR inh	Jurkat NFkB inh	697 NFkB inh	Mdm2 MdmX PPI	Gli-Sufu antag	KLF5 inh	Mdm2-MdmX conf	Full FLuc ctr
COCCNc1nc(-c2cc3ccccc3o2)cs1	-59	-74	-62	-339	-108	-152	.	.
O=C(CCl)NC(Cc1ccccc1)c1ccccc1 (centres undefined)	?	18	10	74*	-3	-19	51*	44*
COc1ccc(C(C)=O)cc1CSc1nc2ccccc2c(=O)n1-c1ccccc1	25	2	20	8	4	-8	.	.
Fc1ccc(-c2nc(-c3cccs3)[nH]c2-c2ccc(F)cc2)cc1	22	-7	11	52*	11	-6	40	79*
CSc1ccc(-c2nnn(CC(=O)NCc3ccccc3)n2)cc1	-1	12	-10	50	3	-7	30	.
Cc1cccc(C)c1NC(=O)c1nc(S(=O)(=O)Cc2ccccc2)ncc1Cl	19	13	-16	68*	16	18	98*	1
COc1ccc(C(=O)Nc2ccccn2)cc1	19	-12	-24	-3	0	-14	.	.
CC1CCCN(CCCNC(=O)c2ccc3c(c2)N(Cc2ccccc2F)C(=O)c2ccccc2S3(=O)=O)C1 (centres undefined)	-10	-10	-11	64*	19	-19	34	51*
Cc1cccc2sc(NNC(=O)c3cc(-c4cccs4)nc4ccccc34)nc12	-50	-6	-7	82*	-3	5	51*	61*
COC(=O)C1=C(C)N(Cc2ccccc2)C(=NCc2cccc(C(F)(F)F)c2)N[C@H]1c1cccc(F)c1	?	3	9	95*	-11	-7	73*	40*
CCOC(=O)CCNC(=O)N1CCCC(C(=O)c2cccc(OC(C)C)c2)C1 (centres undefined)	-12	2	4	9	18	-18	.	.
COCCNC(=O)C(NC(=O)C1CCC(C)CC1)C(C)C (centres undefined)	-2	0	3	12	1	-5	.	.
O=C(COc1cccc(Cl)c1)Nc1ccc2c(c1)CCC2	-38	-5	6	-11	5	-3	.	.
Cc1nnc(SCC(=O)NC(=O)Nc2ccc3c(c2)OCCO3)s1	-17	-3	-1	2	-3	-38	.	.
CCC(=O)N/C(N)=N/c1nc(C)c2cc(C)c(C)cc2n1	42	21	-15	74*	6	-11	57*	69*
Cc1cccc(Oc2ccccc2NC(=O)CSCC(=O)Nc2cc(C)on2)c1	.	23	-3	67*	-17	.	58*	108*
Cc1ccc2c(C)nc(Nc3nc(CSc4nc5ccccc5s4)cc(=O)[nH]3)nc2c1	.	.	.	.	29	.	.	.
COc1ccc(/C=N/NC(=O)c2nc(-c3ccccc3)cc(-c3ccccc3)n2)cc1OC	-59	2	-26	72*	8	-5	71*	86*
CS(=O)(=O)c1nc(S(=O)(=O)c2ccc(Cl)cc2)c(N2CCOCC2)s1	-75	14	0	57*	4	-49	13	.
Cc1ccc2[nH]c(=O)c3cc(C(=O)N(C)c4ccc(C)c(C)c4)sc3c2c1	28	30	19	65*	0	-3	40*	67*
O=[N+]([O-])c1ccc(Nc2cccc(F)c2)nc1	-2	-9	-4	-29	9	-23	.	.
COc1ccc(N/C=C/C(=O)c2ccc(OC)c(OC)c2)cc1	-27	-15	-5	29	-28	-13	.	.
O=C(CN1C(=O)NC2(CCCCCC2)C1=O)NCCc1ccc(F)cc1	.	2	2	1	-5	.	.	.
O=[N+]([O-])c1ccc(O)c(/C=N/NC(=S)Nc2ccc(Cl)cc2Cl)c1	47	10	-7	78*	1	-9	48*	41*
COc1ccc(-c2c3c(nc4sc5c(Cl)nc(C)nc5c24)CCC3)cc1	-1	19	6	99*	1	-33	-21	.
SMILES	aSyn UTR inh	Jurkat NFkB inh	697 NFkB inh	Mdm2 MdmX PPI	Gli-Sufu antag	KLF5 inh	Mdm2-MdmX conf	Full FLuc ctr
N=c1n(CCN2CCCCC2)c2ccccc2n1CC(=O)c1cccc([N+](=O)[O-])c1	-16	10	-5	73*	21	7	15	.
O=C(Nc1ccc(S(=O)(=O)N2CCCCCC2)cc1)c1[nH]ncc1[N+](=O)[O-]	86*	-25	-50	52*	.	-1	36	.
COc1ccc(/C=N/NC(=O)c2cccnc2)cc1COc1ccc([N+](=O)[O-])cc1	-75	48	-18	51*	-10	21	37	81*
CS(=O)(=O)c1ncc(Cl)c(C(=O)Nc2ccc(N3CCOCC3)cc2)n1	-24	9	-17	88*	14	-22	53*	41*
COc1cccc(/C=C/C(=O)c2ccc(NS(=O)(=O)c3ccc(C)cc3)cc2)c1	-31	5	3	71*	1	-11	15	.
COc1ccc(/C=N/NC(=O)CSCC(=O)Nc2ccccc2)cc1	14	11	-18	-2	-8	-17	.	.
COc1cccc(CN(CC(=O)NCc2ccccc2)C(=O)c2csnn2)c1	14	12	5	-25	-38	-29	.	.
O=C1C=C(c2ccccc2)C(c2ccccc2)C1 (centres undefined)	.	.	.	.	8	.	.	.
CC(=O)c1ccc(-c2ccc([C@H]3[C@@H]4C=CCC[C@@]4(C)C(=O)N3Cc3ccccc3)c(F)c2)cc1	18	4	14	54*	-22	.	16	.
COc1cc(OC)c(C2=NOC(C(=O)NCc3cccnc3)C2)cc1Cl (centres undefined)	-56	29	-9	29	-11	-3	.	.
Cn1c(=O)oc2cc(S(=O)(=O)Nc3ccccc3)ccc21	13	8	2	29	-3	-13	.	.
O=C(Nc1ccc(OC(F)F)cc1)Nc1cccc(C(F)(F)F)c1	-51	8	-12	76*	-6	-20	93*	24
CN(C(=O)COC(=O)CNC(=O)c1ccc(C(C)(C)C)cc1)c1c(N)n(Cc2ccccc2)c(=O)[nH]c1=O	-4	-8	-34	-8	-12	.	.	.
Cc1ccc(N=Cc2sc(O)c3ccccc23)c(C)c1	-190	-40	-31	-59	-82	-15	.	.
COc1ccc(-c2ccccc2NC(=O)C2CCCN(Cc3ccc(C)o3)C2)cc1 (centres undefined)	-6	-17	-19	15	11	-6	.	.
Cc1ccccc1NC(=O)Cn1nnc(C(=O)NCc2ccco2)c1N	-4	41	-19	-10	1	16	.	.
O=C(CSc1nnc(-c2ccncc2)o1)N1CCc2ccccc2C1	-1	-4	5	-3	4	-31	.	.
CCN1C(=O)[C@H]2[C@@H](c3ccc(-c4ccccc4)c(OC)c3)N[C@@](Cc3ccccc3)(C(=O)OC)[C@H]2C1=O	34	25	-9	33	-5	.	.	.
